{"source": "PubChem BioAssay AID1159580", "about": "(chemical genetic matrix, 2015)", "assay": "chemical genetic growth profiling, strain panel (AID 1159580);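 note: tested at 20 µM; growth read once vehicle control cultures reached saturation at 30 °C; 1 = growth at the plate median or of vehicle wells; lower values mean less growth of the strain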", "conditions": "growth OD", "key": {"[1]": {"conditions": "S. cerevisiae deletion strains, locus YAL013W, strain DEP1, hits give low values"}, "[2]": {"conditions": "S. cerevisiae deletion strains, locus YBR229C, strain ROT2, hits give low values"}, "[3]": {"conditions": "S. cerevisiae deletion strains, locus YCL061C, strain MRC1, hits give low values"}, "[4]": {"conditions": "S. cerevisiae deletion strains, locus YDL101C, strain DUN1, hits give low values"}, "[5]": {"conditions": "S. cerevisiae deletion strains, locus YDR150W, strain NUM1, hits give low values"}, "[6]": {"conditions": "S. cerevisiae deletion strains, locus YEL061C, strain CIN8, hits give low values"}, "[7]": {"conditions": "S. cerevisiae deletion strains, locus YGR078C, strain PAC10, hits give low values"}, "[8]": {"conditions": "S. cerevisiae deletion strains, locus YHR030C, strain SLT2, hits give low values"}, "[9]": {"conditions": "S. cerevisiae deletion strains, locus YHR087W, strain rtc3, hits give low values"}, "[10]": {"conditions": "S. cerevisiae deletion strains, locus YJL187C, strain SWE1, hits give low values"}, "[11]": {"conditions": "S. cerevisiae deletion strains, locus YJR043C, strain POL32, hits give low values"}, "[12]": {"conditions": "S. cerevisiae deletion strains, locus YJR075W, strain HOC1, hits give low values"}, "[13]": {"conditions": "S. cerevisiae deletion strains, locus YLR039C, strain RIC1, hits give low values"}, "[14]": {"conditions": "S. cerevisiae deletion strains, locus YLR058C, strain SHM2 (second series), hits give low values"}, "[15]": {"conditions": "S. cerevisiae deletion strains, locus YLR085C, strain ARP6, hits give low values"}, "[16]": {"conditions": "S. cerevisiae deletion strains, locus YLR262C, strain YPT6, hits give low values"}, "[17]": {"conditions": "S. cerevisiae deletion strains, locus YML094W, strain GIM5, hits give low values"}, "[18]": {"conditions": "S. cerevisiae deletion strains, locus YMR219W, strain ESC1, hits give low values"}, "[19]": {"conditions": "S. cerevisiae deletion strains, locus YMR263W, strain SAP30, hits give low values"}, "[20]": {"conditions": "S. cerevisiae deletion strains, locus YNL153C, strain GIM3, hits give low values"}, "[21]": {"conditions": "S. cerevisiae deletion strains, locus YNL298W, strain CLA4 (second series), hits give low values"}, "[22]": {"conditions": "S. cerevisiae deletion strains, locus YNL322C, strain KRE1, hits give low values"}, "[23]": {"conditions": "S. cerevisiae deletion strains, locus YNR030W, strain Alg12, hits give low values"}, "[24]": {"conditions": "S. cerevisiae deletion strains, locus YPL055C, strain LGE1, hits give low values"}, "[25]": {"conditions": "S. cerevisiae deletion strains, locus YPL241C, strain CIN2, hits give low values"}, "[26]": {"conditions": "S. cerevisiae deletion strains, locus YPR135W, strain CTF4, hits give low values"}, "[27]": {"conditions": "S. cerevisiae deletion strains, locus YDL134C, strain PPH21, hits give low values"}, "[28]": {"conditions": "S. cerevisiae deletion strains, locus YKL190W, strain CNB1, hits give low values"}}, "note": "Among all 5,500 compounds or so, about 2,000 (36%) were called active. Inconclusive results (about 18%) are left out. Cut-off read from the data, not from the text of the source: active = normalized growth mostly below about 0.91 (no sharp cut-off); inconclusive = no clear call, values can overlap the other calls; inactive = mostly above about 0.92. Some of the results follow.", "data": [{"smiles": "O=C(NNC(=S)Nc1cccc(Cl)c1)c1cccnc1", "values": [{"measurement": "normalized growth", "setting": "[1]", "result": "1 (inactive)"}, {"measurement": "normalized growth", "setting": "[2]", "result": "1 (inactive)"}, {"measurement": "normalized growth", "setting": "[3]", "result": "0.976 (inactive)"}, {"measurement": "normalized growth", "setting": "[4]", "result": "0.978 (inactive)"}, {"measurement": "normalized growth", "setting": "[5]", "result": "0.969 (inactive)"}, {"measurement": "normalized growth", "setting": "[6]", "result": "1.01 (inactive)"}, {"measurement": "normalized growth", "setting": "[7]", "result": "0.97 (inactive)"}, {"measurement": "normalized growth", "setting": "[8]", "result": "0.939 (inactive)"}, {"measurement": "normalized growth", "setting": "[9]", "result": "0.992 (inactive)"}, {"measurement": "normalized growth", "setting": "[10]", "result": "0.985 (inactive)"}, {"measurement": "normalized growth", "setting": "[11]", "result": "0.999 (inactive)"}, {"measurement": "normalized growth", "setting": "[12]", "result": "0.982 (inactive)"}, {"measurement": "normalized growth", "setting": "[13]", "result": "1.03 (inactive)"}, {"measurement": "normalized growth", "setting": "[14]", "result": "0.997 (inactive)"}, {"measurement": "normalized growth", "setting": "[15]", "result": "0.885 (inactive)"}, {"measurement": "normalized growth", "setting": "[16]", "result": "1.02 (inactive)"}, {"measurement": "normalized growth", "setting": "[17]", "result": "0.965 (inactive)"}, {"measurement": "normalized growth", "setting": "[18]", "result": "0.999 (inactive)"}, {"measurement": "normalized growth", "setting": "[19]", "result": "0.949 (inactive)"}, {"measurement": "normalized growth", "setting": "[20]", "result": "0.979 (inactive)"}, {"measurement": "normalized growth", "setting": "[21]", "result": "0.98 (inactive)"}, {"measurement": "normalized growth", "setting": "[22]", "result": "0.994 (inactive)"}, {"measurement": "normalized growth", "setting": "[23]", "result": "0.956 (inactive)"}, {"measurement": "normalized growth", "setting": "S. cerevisiae deletion strains, locus YOL006C, strain TOP1, hits give low values", "result": "0.803 (inactive)"}, {"measurement": "normalized growth", "setting": "[24]", "result": "0.868 (inactive)"}, {"measurement": "normalized growth", "setting": "[25]", "result": "0.972 (inactive)"}, {"measurement": "normalized growth", "setting": "[26]", "result": "0.893 (inactive)"}]}, {"smiles": "O=C(NNC(=S)NC1CC2C=CC1C2)c1cccnc1", "note": "(centres undefined)", "values": [{"measurement": "normalized growth", "setting": "[1]", "result": "0.985 (inactive)"}, {"measurement": "normalized growth", "setting": "[2]", "result": "0.992 (inactive)"}, {"measurement": "normalized growth", "setting": "[3]", "result": "0.971 (inactive)"}, {"measurement": "normalized growth", "setting": "[4]", "result": "0.979 (inactive)"}, {"measurement": "normalized growth", "setting": "[27]", "result": "0.992 (inactive)"}, {"measurement": "normalized growth", "setting": "[5]", "result": "0.971 (inactive)"}, {"measurement": "normalized growth", "setting": "[6]", "result": "0.977 (inactive)"}, {"measurement": "normalized growth", "setting": "[7]", "result": "0.982 (inactive)"}, {"measurement": "normalized growth", "setting": "[8]", "result": "0.908 (inactive)"}, {"measurement": "normalized growth", "setting": "[9]", "result": "1.07 (inactive)"}, {"measurement": "normalized growth", "setting": "[10]", "result": "0.989 (inactive)"}, {"measurement": "normalized growth", "setting": "[11]", "result": "0.977 (inactive)"}, {"measurement": "normalized growth", "setting": "[12]", "result": "0.986 (inactive)"}, {"measurement": "normalized growth", "setting": "[28]", "result": "0.997 (inactive)"}, {"measurement": "normalized growth", "setting": "[13]", "result": "0.812 (inactive)"}, {"measurement": "normalized growth", "setting": "[14]", "result": "0.985 (inactive)"}, {"measurement": "normalized growth", "setting": "[15]", "result": "0.938 (inactive)"}, {"measurement": "normalized growth", "setting": "[16]", "result": "0.809 (active)"}, {"measurement": "normalized growth", "setting": "[17]", "result": "0.962 (inactive)"}, {"measurement": "normalized growth", "setting": "[18]", "result": "0.993 (inactive)"}, {"measurement": "normalized growth", "setting": "[19]", "result": "0.984 (inactive)"}, {"measurement": "normalized growth", "setting": "S. cerevisiae deletion strains, locus YMR307W, strain GAS1, hits give low values", "result": "1.22 (inactive)"}, {"measurement": "normalized growth", "setting": "[20]", "result": "0.993 (inactive)"}, {"measurement": "normalized growth", "setting": "[21]", "result": "0.958 (inactive)"}, {"measurement": "normalized growth", "setting": "[22]", "result": "0.993 (inactive)"}, {"measurement": "normalized growth", "setting": "[23]", "result": "0.979 (inactive)"}, {"measurement": "normalized growth", "setting": "[24]", "result": "0.979 (inactive)"}, {"measurement": "normalized growth", "setting": "[25]", "result": "0.964 (inactive)"}, {"measurement": "normalized growth", "setting": "[26]", "result": "0.92 (inactive)"}]}, {"smiles": "O=C(CSCc1c(Cl)cccc1Cl)NNC(=S)NC1CC2C=CC1C2", "note": "(centres undefined)", "values": [{"measurement": "normalized growth", "setting": "[1]", "result": "0.99 (inactive)"}, {"measurement": "normalized growth", "setting": "[2]", "result": "0.972 (inactive)"}, {"measurement": "normalized growth", "setting": "[4]", "result": "0.94 (inactive)"}, {"measurement": "normalized growth", "setting": "[27]", "result": "0.857 (active)"}, {"measurement": "normalized growth", "setting": "[5]", "result": "0.956 (inactive)"}, {"measurement": "normalized growth", "setting": "[7]", "result": "0.97 (inactive)"}, {"measurement": "normalized growth", "setting": "[8]", "result": "0.838 (inactive)"}, {"measurement": "normalized growth", "setting": "[9]", "result": "1.06 (inactive)"}, {"measurement": "normalized growth", "setting": "[10]", "result": "0.979 (inactive)"}, {"measurement": "normalized growth", "setting": "[11]", "result": "0.971 (inactive)"}, {"measurement": "normalized growth", "setting": "[12]", "result": "0.973 (inactive)"}, {"measurement": "normalized growth", "setting": "[28]", "result": "0.762 (active)"}, {"measurement": "normalized growth", "setting": "[13]", "result": "0.607 (active)"}, {"measurement": "normalized growth", "setting": "[14]", "result": "1.01 (inactive)"}, {"measurement": "normalized growth", "setting": "[15]", "result": "0.788 (inactive)"}, {"measurement": "normalized growth", "setting": "[16]", "result": "0.59 (active)"}, {"measurement": "normalized growth", "setting": "[17]", "result": "0.827 (active)"}, {"measurement": "normalized growth", "setting": "[18]", "result": "1.01 (inactive)"}, {"measurement": "normalized growth", "setting": "[19]", "result": "0.944 (inactive)"}, {"measurement": "normalized growth", "setting": "S. cerevisiae deletion strains, locus YNL128W, strain TEP1, hits give low values", "result": "0.792 (active)"}, {"measurement": "normalized growth", "setting": "[20]", "result": "0.955 (inactive)"}, {"measurement": "normalized growth", "setting": "[21]", "result": "0.658 (active)"}, {"measurement": "normalized growth", "setting": "[22]", "result": "1.02 (inactive)"}, {"measurement": "normalized growth", "setting": "[23]", "result": "0.781 (active)"}, {"measurement": "normalized growth", "setting": "[24]", "result": "0.867 (inactive)"}, {"measurement": "normalized growth", "setting": "[25]", "result": "0.696 (active)"}, {"measurement": "normalized growth", "setting": "[26]", "result": "0.873 (inactive)"}, {"measurement": "normalized growth", "setting": "S. cerevisiae strains, strain wild type, hits give low values", "result": "0.746 (active)"}]}]}
